The text below walks through data of PubChem BioAssay AID372 (MTDP, 2006).

SMILES strings stand for the structures. Among all 100,000 compounds or so, about 770 (0.77%) were called active. Cut-off read from the data, not from the text of the source: active = inhibition above about 50%; inactive = the rest. The list comes from a sample in which actives are over-represented; it also holds similar structures and randomly drawn compounds.

The target of this experiment is Gag-Pol polyprotein (Human immunodeficiency virus type 1 group M subtype B (isolate HXB2)) (UniProt P04585). As to the kind of experiment: RNase H inhibition, HIV 1 Gag Pol polyprotein, FRET biochemical assay, screening (AID 372). The note with it: HIV-1 RT RNase H, FRET RNA/DNA substrate fluorescence; at 10 µM; active compounds read high.
In the case of `COc1ccc(C(=O)NC(NC(=O)c2ccc(OC)c(OC)c2)c2ccc(Br)cc2)cc1OC`, the inhibition is 6% (inactive). Consider `Cc1ccc(OCCCCNC(C)(C)C)c(C)c1`, for which the inhibition was 2% (inactive). The same measure for `CC(C)Cc1nnc(NC(=O)c2ccccc2I)s1`: 0% (inactive); for `O=C(Nc1ccc(Cl)c([N+](=O)[O-])c1)c1ccc(-c2ccc(Cl)c(Cl)c2)o1`: 7% (inactive). In the case of `COC(=O)c1c(NC(=O)c2cc(-c3ccc(Cl)s3)nc3ccccc23)sc2c1CCC(C(C)(C)C)C2` (stereo not given), the inhibition was 1% (inactive). The same measure for `COc1ccc(-c2csc(/C(C#N)=C\Nc3cccc(C)c3C)n2)cc1OC`: 17% (inactive). On to `O=C(Nc1c(Cl)cccc1Cl)c1ccccc1`, for which the inhibition is 7% (inactive). As to `COc1ccc(/C=N/NC(=O)c2cc(-c3ccc(Cl)cc3)n[nH]2)cc1`, the inhibition was 14% (inactive).

On to `COc1cc(C=O)ccc1OCCCCOc1cccc(Oc2ccccc2)c1`, for which the inhibition was 44% (inactive). The same measure for `CCOc1cc(C2C(C(=O)OCc3ccc(OC)cc3)=C(C)NC3=C2C(=O)CCC3)cc(Cl)c1O` (stereo not given): 2% (inactive).

On to `O=C(Cn1cc(/C=C2/C(=O)NC(=O)N(c3cccc(F)c3)C2=O)c2ccccc21)Nc1ccccc1`, for which the inhibition is 46% (inactive). `COc1ccc(C=NN2CCN(Cc3ccccc3Cl)CC2)c(OC)c1`: the inhibition is 6% (inactive). For `Cc1cc(C=O)c(C)n1-c1ccc(Cl)cc1` the value was 10% (inactive); for `Cc1ccc(-c2nc3cc(Cl)cc(Cl)c3o2)cc1NC(=O)c1ccc2c(c1)OCCO2`, 24% (inactive); for `Cc1ccccc1NC(=O)c1c(NC(=O)c2ccco2)sc2c1CCC2`, 24% (inactive). For `COc1ccccc1C1NC(=O)NC(C)=C1C(=O)OC(C)C` (stereo not given) the value was 8% (inactive). The same measure for `CCOc1cc(/C=C2\SC(=S)N(/N=C/c3ccc(O)c(OCC)c3)C2=O)ccc1O`: 20% (inactive); for `COc1cccc(Nc2nnc(-c3cc4cc(OC)ccc4oc3=O)s2)c1`: 43% (inactive); for `NC(=O)N/N=C/c1ccccc1OS(=O)(=O)c1ccc([N+](=O)[O-])cc1`: 11% (inactive). `N#C/C(=C/c1ccc(-c2ccccc2[N+](=O)[O-])o1)C(=O)NCc1ccccc1`: the inhibition was 27% (inactive).

As for `O=[N+]([O-])c1ccc(N/N=C/c2ccc(O)c(O)c2)cc1`, the inhibition was 57% (active). For the molecule `COc1ccc(Nc2ccc(N)cc2)cc1`, the inhibition is 19% (inactive). The same measure for `COc1cc([N+](=O)[O-])ccc1-c1ccc(/C=C2\C(=O)N(c3ccc(S(N)(=O)=O)cc3)N=C2C)o1`: 53% (active); for `CCOC(=O)c1sc(NC(=O)C2CC3CCC2C3)c(C(=O)OCC)c1C` (stereo not given): 10% (inactive). For `CC(=O)Oc1ccc(/C=C(/NC(=O)c2ccccc2)C(=O)NCCO)cc1` the value was 7% (inactive); for `COc1ccc(C(=O)NC(=S)Nc2ccc(Cl)cn2)cc1Br`, 23% (inactive). The same measure for `O=C(Nc1nnc(-c2cccc([N+](=O)[O-])c2)s1)Nc1ccc(Cl)cc1Cl`: 43% (inactive); for `Cn1c2ccccc2c2nnc(SCCN3CCOCC3)nc21`: 0% (inactive); for `Cc1ccc(/C=C2\SC(=S)N(CCC(=O)Nc3ccc(S(N)(=O)=O)cc3)C2=O)cc1`: 57% (active).

Turning to `CCOC(=O)c1c(NC(=O)CN2C(=O)S/C(=C\c3ccccc3)C2=O)sc2c1CCCC2`, the inhibition was 10% (inactive). Turning to `Cc1ccc(C(=O)NC(=S)Nc2ccc(O)c(-c3nc4ccccc4s3)c2)cc1`, the inhibition was 37% (inactive). The same measure for `O=C(COc1ccc(Cl)cc1)Oc1ccc2c(c1)oc(=O)c1ccccc12`: 54% (active); for `O=c1[nH]c(O)c(/C=C2\C=Nc3ccccc32)[nH]1`: 0% (inactive); for `COc1ccc(C(=O)NC(=S)Nc2cc(-c3nc4ccccc4s3)ccc2Cl)cc1OC`: 10% (inactive). The same measure for `O=C(Nc1ccc(-c2nc(-c3ccccc3)c3cc(NC(=O)c4cccs4)ccc3n2)cc1)c1cccs1`: 52% (active). The same measure for `COc1ccc(O)c(CN2CCCCC2)c1`: 4% (inactive); for `CCOc1ccc(/C=C2/SC(NC(C)=O)=NC2=O)cc1`: 0% (inactive); for `Cc1cc(/C=C2/SC(=S)NC2=O)c(C)n1-c1cccc(Cl)c1`: 8% (inactive).

For `Cc1ccc(-n2nc3cc(C)c(NC(=O)c4ccccc4Br)cc3n2)cc1`, the inhibition was 4% (inactive).

As to `O=C(N1CCN(c2c(F)c(F)c(C(F)(F)F)c(F)c2F)CC1)C12CC3CC(CC(C3)C1)C2`, the inhibition was 7% (inactive). As to `COc1ccc(C(=O)NC(=S)Nc2cc(-c3nc4ccccc4s3)ccc2Cl)cc1`, the inhibition is 50% (active). Regarding `O=C(c1c(Cl)cccc1Cl)N1CCN(c2ccc(F)cc2)CC1`, the inhibition is 54% (active). Consider `O=C1CCCC2=C1C(c1ccccc1Cl)Nc1ccc(C(=O)c3ccccc3)cc1N2` (stereo not given), for which the inhibition is 1% (inactive). The same measure for `COc1ccc(/C=C/C(=O)Nc2c(C(C)C)cccc2C(C)C)cc1Br`: 7% (inactive). As to `CCC(=O)Nc1ccc2nc(SCC(=O)Nc3ccc(C(C)=O)cc3)sc2c1`, the inhibition was 14% (inactive). For `O=C(Nc1nnc(Cc2ccc(Cl)cc2Cl)s1)Nc1ccc(Cl)cc1Cl` the value was 66% (active); for `CCOC(=O)N(Cc1ccccc1)C(C(=O)O)C(C(=O)O)N(Cc1ccccc1)C(=O)OCC` (stereo not given), 0% (inactive). The same measure for `COc1ccc(C(=O)NC(=S)Nc2ccc(NC(=O)c3cc4ccccc4o3)c(OC)c2)cc1`: 7% (inactive); for `CC(C)(C)C1CCC(C(=O)N/N=C/c2ccc(Cl)s2)CC1` (stereo not given): 5% (inactive); for `COc1cc(OC)c(/C=C2\C(=O)NC(=S)N(c3ccc(C)cc3)C2=O)cc1Br`: 4% (inactive). The same measure for `O=C(/C=C\c1ccc(-c2cc(Cl)ccc2Cl)o1)c1ccccc1`: 40% (inactive); for `O=C(Nc1cccc(Cl)c1)OCCOc1ccccc1`: 48% (inactive); for `COc1ccccc1CC(=O)Nc1cc(C)ccn1`: 53% (active). For the molecule `COc1ccc(S(=O)(=O)N(Cc2ccccc2)c2ccccc2C(=O)NC(C)c2ccccc2)cc1` (stereo not given), the inhibition was 26% (inactive). The same measure for `Oc1ccc(-c2nc(-c3ccccc3)c(-c3cccs3)[nH]2)cc1O`: 63% (active). The same measure for `CCOC(=O)c1cc(Br)c(Cl)cc1[N+](=O)[O-]`: 10% (inactive); for `COc1ccc(OC)c(N(CC(=O)Nc2ccccc2F)S(C)(=O)=O)c1`: 8% (inactive). For `CCOc1ccc(N(CC(=O)NC(C)CC)S(=O)(=O)c2ccc(Br)cc2)cc1` (stereo not given), the inhibition was 5% (inactive).

In the case of `Cc1ccc(NC(=O)CN(c2ccc(Br)cc2)S(=O)(=O)c2ccccc2)cc1Cl`, the inhibition was 7% (inactive). `Cc1cc([N+](=O)[O-])ccc1-c1ccc(/C=C2\C(=O)NC(=O)N(Cc3ccccc3)C2=O)o1`: the inhibition is 60% (active).

As for `O=Cc1ccc(-c2ccc(OC(F)(F)F)cc2)o1`, the inhibition was 7% (inactive). For `COC(=O)c1ccc(-c2ccc(/C=C3\SC(=O)N(c4ccccc4)C3=O)o2)cc1` the value was 57% (active); for `Cc1ccc2c(c1)-c1c(ssc1=S)C(C)(C)N2C(=O)c1ccco1`, 48% (inactive); for `Cc1c(Cl)cccc1-c1ccc(/C=N/N=C2\NC(=O)CS2)o1`, 55% (active).

Consider `O=C(COc1ccccc1[N+](=O)[O-])Nc1ccc2oc(-c3cc(Br)ccc3Cl)nc2c1`, for which the inhibition was 49% (inactive).

Broadly, the inhibition is the share of the control response that was lost under treatment.
